Drawing on article PMC11006913, this text covers binding signal for nine sequences.

Common to all, as to experiment: PBM; 200 nM protein, PBS
Holding throughout (details): dsDNA, one strand shown

For experiment [1], the target named is HOXB9 (Homo sapiens, UniProt P17482 171-250, T197M).
Experiment [2] addresses HOXC9 (Homo sapiens, UniProt P31274 178-260, K195R).
In experiment [3] the target is HOXC10 (Homo sapiens, UniProt Q9NYD6 254-340).
For experiment [4], the target named is HOXB9 (Homo sapiens, UniProt P17482 171-250).
The target of experiment [5] is HOXC9 (Homo sapiens, UniProt P31274 178-260).
Experiment [6] addresses HOXC9 (Homo sapiens, UniProt P31274 178-260, R193K).
Experiment [7] has as its target HOXC10 (Homo sapiens, UniProt Q9NYD6 254-340, K271E).
The target in experiment [8] is HOXB9 (Homo sapiens, UniProt P17482 171-250, R186Q).
The target in experiment [9] is HOXC9 (Homo sapiens, UniProt P31274 178-260, R222W).
A further experiment deals with ALX4 (Homo sapiens, UniProt Q9H161 200-286, Q225E).
Experiment [10] addresses HOXA2 (Homo sapiens, UniProt O43364 129-215, R185T).
For experiment [11], the target named is HOXA2 (Homo sapiens, UniProt O43364 129-215, R185K).
Experiment [12] deals with HOXA2 (Homo sapiens, UniProt O43364 129-215, Y150S).
Experiment [13] has as its target HOXA2 (Homo sapiens, UniProt O43364 129-215).
The target of experiment [14] is HOXD13 (Homo sapiens, UniProt P35453 263-343, T313R).
For experiment [15], the target named is HOXD13 (Homo sapiens, UniProt P35453 263-343).
Experiment [16] addresses HOXD13 (Homo sapiens, UniProt P35453 263-343, T313A).

Chain of HOXC9 (Homo sapiens, UniProt P31274 178-260) (P31274 178-260): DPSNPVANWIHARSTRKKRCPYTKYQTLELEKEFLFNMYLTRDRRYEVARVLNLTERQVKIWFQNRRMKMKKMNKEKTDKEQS
Chain of HOXB9 (Homo sapiens, UniProt P17482 171-250) (P17482 171-250): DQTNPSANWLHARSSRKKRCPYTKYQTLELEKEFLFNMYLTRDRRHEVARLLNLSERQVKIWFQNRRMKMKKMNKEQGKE
Chain of HOXC10 (Homo sapiens, UniProt Q9NYD6 254-340) (Q9NYD6 254-340): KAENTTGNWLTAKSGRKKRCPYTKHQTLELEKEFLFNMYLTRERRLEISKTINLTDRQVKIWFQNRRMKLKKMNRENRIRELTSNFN
Chain of HOXD13 (Homo sapiens, UniProt P35453 263-343, T313A) (P35453 263-343 T313A): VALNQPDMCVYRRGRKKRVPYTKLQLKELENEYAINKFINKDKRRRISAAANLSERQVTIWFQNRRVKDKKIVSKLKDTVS
Chain of HOXC9 (Homo sapiens, UniProt P31274 178-260, K195R) (P31274 178-260 K195R): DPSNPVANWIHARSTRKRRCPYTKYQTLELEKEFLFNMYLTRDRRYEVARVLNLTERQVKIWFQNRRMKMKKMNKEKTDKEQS
Chain of HOXC10 (Homo sapiens, UniProt Q9NYD6 254-340, K271E) (Q9NYD6 254-340 K271E): as the sequence (Q9NYD6 254-340) above, with K18E counted along it
Chain of HOXD13 (Homo sapiens, UniProt P35453 263-343, T313R) (P35453 263-343 T313R): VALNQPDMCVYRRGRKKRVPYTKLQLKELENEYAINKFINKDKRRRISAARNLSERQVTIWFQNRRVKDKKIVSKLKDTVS
Chain of HOXC9 (Homo sapiens, UniProt P31274 178-260, R193K) (P31274 178-260 R193K): as the sequence (P31274 178-260) above, with R16K counted along it
Chain of HOXC9 (Homo sapiens, UniProt P31274 178-260, R222W) (P31274 178-260 R222W): as the sequence (P31274 178-260) above, with R45W counted along it
Chain of HOXB9 (Homo sapiens, UniProt P17482 171-250, R186Q) (P17482 171-250 R186Q): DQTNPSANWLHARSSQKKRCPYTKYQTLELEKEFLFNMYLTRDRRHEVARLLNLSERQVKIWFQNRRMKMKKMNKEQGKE
Chain of HOXB9 (Homo sapiens, UniProt P17482 171-250, T197M) (P17482 171-250 T197M): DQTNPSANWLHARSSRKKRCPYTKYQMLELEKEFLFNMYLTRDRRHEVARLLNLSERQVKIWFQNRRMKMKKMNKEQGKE
Chain of HOXD13 (Homo sapiens, UniProt P35453 263-343) (P35453 263-343): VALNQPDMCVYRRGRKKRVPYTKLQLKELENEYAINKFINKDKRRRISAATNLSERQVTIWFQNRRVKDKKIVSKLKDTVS
Chain of ALX4 (Q9H161 200-286 Q225E): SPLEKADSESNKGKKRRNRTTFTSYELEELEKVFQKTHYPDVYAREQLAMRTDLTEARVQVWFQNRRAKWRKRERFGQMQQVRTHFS
Chain of HOXA2 (Homo sapiens, UniProt O43364 129-215, R185K) (O43364 129-215 R185K): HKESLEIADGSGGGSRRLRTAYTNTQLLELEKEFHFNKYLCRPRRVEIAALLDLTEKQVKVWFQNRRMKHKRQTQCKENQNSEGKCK
Chain of HOXA2 (Homo sapiens, UniProt O43364 129-215) (O43364 129-215): as the sequence (O43364 129-215 R185K) above, with K57R counted along it
Chain of HOXA2 (Homo sapiens, UniProt O43364 129-215, Y150S) (O43364 129-215 Y150S): as the sequence (O43364 129-215 R185K) above, with Y22S, K57R counted along it
Chain of HOXA2 (Homo sapiens, UniProt O43364 129-215, R185T) (O43364 129-215 R185T): as the sequence (O43364 129-215 R185K) above, with K57T counted along it

In the case of CCCTCACC, the binding signal in the experiment with HOXB9 [1] was 8.63 upbm affinity estimate (log intensity, higher = more binding, comparable within an allelic series); in the experiment with HOXC9 [2], 9.5 upbm affinity estimate (log intensity, higher = more binding, comparable within an allelic series); in the experiment with HOXC10 [3] it was 9.97 upbm affinity estimate (log intensity, higher = more binding, comparable within an allelic series); in the experiment with HOXB9 [4], 8.28 upbm affinity estimate (log intensity, higher = more binding, comparable within an allelic series); in the experiment with HOXC9 [5], 9.44 upbm affinity estimate (log intensity, higher = more binding, comparable within an allelic series); with HOXC9 [6] it was 9.56 upbm affinity estimate (log intensity, higher = more binding, comparable within an allelic series). Moreover, the binding signal is 9.96 upbm affinity estimate (log intensity, higher = more binding, comparable within an allelic series) in the experiment with HOXC10 [7]; 8.43 upbm affinity estimate (log intensity, higher = more binding, comparable within an allelic series) in the experiment with HOXB9 [8]; 9.7 upbm affinity estimate (log intensity, higher = more binding, comparable within an allelic series) with HOXC9 [9].

As to AATAAAAA, the binding signal with HOXB9 [1] was 9.88 upbm affinity estimate (log intensity, higher = more binding, comparable within an allelic series); with HOXC9 [2] it was 12.5 upbm affinity estimate (log intensity, higher = more binding, comparable within an allelic series); with HOXC10 [3] it was 12.4 upbm affinity estimate (log intensity, higher = more binding, comparable within an allelic series); with ALX4 it was 10.9 upbm affinity estimate (log intensity, higher = more binding, comparable within an allelic series); with HOXB9 [4] it was 11.9 upbm affinity estimate (log intensity, higher = more binding, comparable within an allelic series); with HOXC9 [5], 12.6 upbm affinity estimate (log intensity, higher = more binding, comparable within an allelic series). In addition, the binding signal is 12.5 upbm affinity estimate (log intensity, higher = more binding, comparable within an allelic series) with HOXC9 [6]; 11.9 upbm affinity estimate (log intensity, higher = more binding, comparable within an allelic series) in the experiment with HOXC10 [7]; 11.6 upbm affinity estimate (log intensity, higher = more binding, comparable within an allelic series) in the experiment with HOXB9 [8]; 11.2 upbm affinity estimate (log intensity, higher = more binding, comparable within an allelic series) with HOXC9 [9].

CCTAGGGC: the binding signal is 8.55 upbm affinity estimate (log intensity, higher = more binding, comparable within an allelic series) in the experiment with HOXB9 [1]; 9.6 upbm affinity estimate (log intensity, higher = more binding, comparable within an allelic series) with HOXC9 [2]; 6.96 upbm affinity estimate (log intensity, higher = more binding, comparable within an allelic series) in the experiment with HOXA2 [10]; 8.37 upbm affinity estimate (log intensity, higher = more binding, comparable within an allelic series) in the experiment with HOXB9 [4]; 9.6 upbm affinity estimate (log intensity, higher = more binding, comparable within an allelic series) with HOXC9 [5]; 9.53 upbm affinity estimate (log intensity, higher = more binding, comparable within an allelic series) with HOXC9 [6]. Further, the binding signal with HOXA2 [11] is 10.4 upbm affinity estimate (log intensity, higher = more binding, comparable within an allelic series); in the experiment with HOXB9 [8] it was 8.47 upbm affinity estimate (log intensity, higher = more binding, comparable within an allelic series); with HOXC9 [9] it was 9.68 upbm affinity estimate (log intensity, higher = more binding, comparable within an allelic series); with HOXA2 [12] it was 10.4 upbm affinity estimate (log intensity, higher = more binding, comparable within an allelic series); in the experiment with HOXA2 [13], 6.98 upbm affinity estimate (log intensity, higher = more binding, comparable within an allelic series).

On to ATAATAAA, for which the binding signal was 9.88 upbm affinity estimate (log intensity, higher = more binding, comparable within an allelic series) in the experiment with HOXB9 [1]; 12.7 upbm affinity estimate (log intensity, higher = more binding, comparable within an allelic series) with HOXC9 [2]; 12.5 upbm affinity estimate (log intensity, higher = more binding, comparable within an allelic series) in the experiment with HOXC10 [3]; 11.9 upbm affinity estimate (log intensity, higher = more binding, comparable within an allelic series) with HOXB9 [4]; 12.7 upbm affinity estimate (log intensity, higher = more binding, comparable within an allelic series) with HOXC9 [5]; 10.8 upbm affinity estimate (log intensity, higher = more binding, comparable within an allelic series) in the experiment with HOXD13 [14]. Also, the binding signal in the experiment with HOXC9 [6] is 12.7 upbm affinity estimate (log intensity, higher = more binding, comparable within an allelic series); with HOXD13 [15] it was 11.8 upbm affinity estimate (log intensity, higher = more binding, comparable within an allelic series); with HOXC10 [7], 11.9 upbm affinity estimate (log intensity, higher = more binding, comparable within an allelic series); with HOXD13 [16] it was 11.6 upbm affinity estimate (log intensity, higher = more binding, comparable within an allelic series); with HOXB9 [8], 11.5 upbm affinity estimate (log intensity, higher = more binding, comparable within an allelic series); with HOXC9 [9], 11.2 upbm affinity estimate (log intensity, higher = more binding, comparable within an allelic series).

Consider ATTTTATG, for which the binding signal was 9.94 upbm affinity estimate (log intensity, higher = more binding, comparable within an allelic series) with HOXB9 [1]; 13 upbm affinity estimate (log intensity, higher = more binding, comparable within an allelic series) with HOXC9 [2]; 12.7 upbm affinity estimate (log intensity, higher = more binding, comparable within an allelic series) with HOXC10 [3]; 12.5 upbm affinity estimate (log intensity, higher = more binding, comparable within an allelic series) with HOXB9 [4]; 13.1 upbm affinity estimate (log intensity, higher = more binding, comparable within an allelic series) in the experiment with HOXC9 [5]; 10.8 upbm affinity estimate (log intensity, higher = more binding, comparable within an allelic series) in the experiment with HOXD13 [14]. The binding signal with HOXC9 [6] is 13 upbm affinity estimate (log intensity, higher = more binding, comparable within an allelic series); with HOXD13 [15], 11.8 upbm affinity estimate (log intensity, higher = more binding, comparable within an allelic series); in the experiment with HOXC10 [7], 12.1 upbm affinity estimate (log intensity, higher = more binding, comparable within an allelic series); with HOXD13 [16] it was 11.5 upbm affinity estimate (log intensity, higher = more binding, comparable within an allelic series); with HOXB9 [8] it was 12.1 upbm affinity estimate (log intensity, higher = more binding, comparable within an allelic series); in the experiment with HOXC9 [9], 11.4 upbm affinity estimate (log intensity, higher = more binding, comparable within an allelic series).

In the case of TCGTAAAA, the binding signal was 9.97 upbm affinity estimate (log intensity, higher = more binding, comparable within an allelic series) in the experiment with HOXB9 [1]; 13.1 upbm affinity estimate (log intensity, higher = more binding, comparable within an allelic series) with HOXC9 [2]; 12.8 upbm affinity estimate (log intensity, higher = more binding, comparable within an allelic series) with HOXC10 [3]; 12.6 upbm affinity estimate (log intensity, higher = more binding, comparable within an allelic series) in the experiment with HOXB9 [4]; 13.2 upbm affinity estimate (log intensity, higher = more binding, comparable within an allelic series) in the experiment with HOXC9 [5]; 11.1 upbm affinity estimate (log intensity, higher = more binding, comparable within an allelic series) with HOXD13 [14]. In addition, the binding signal was 13 upbm affinity estimate (log intensity, higher = more binding, comparable within an allelic series) in the experiment with HOXC9 [6]; 12.3 upbm affinity estimate (log intensity, higher = more binding, comparable within an allelic series) with HOXD13 [15]; 12.3 upbm affinity estimate (log intensity, higher = more binding, comparable within an allelic series) in the experiment with HOXC10 [7]; 12.2 upbm affinity estimate (log intensity, higher = more binding, comparable within an allelic series) with HOXD13 [16]; 12 upbm affinity estimate (log intensity, higher = more binding, comparable within an allelic series) with HOXB9 [8]; 11.3 upbm affinity estimate (log intensity, higher = more binding, comparable within an allelic series) with HOXC9 [9].

Take ATCATAAA: the binding signal with HOXB9 [1] is 9.69 upbm affinity estimate (log intensity, higher = more binding, comparable within an allelic series); with HOXC9 [2], 12.7 upbm affinity estimate (log intensity, higher = more binding, comparable within an allelic series); with HOXC10 [3] it was 12.5 upbm affinity estimate (log intensity, higher = more binding, comparable within an allelic series); with HOXB9 [4] it was 11.9 upbm affinity estimate (log intensity, higher = more binding, comparable within an allelic series); with HOXC9 [5], 12.8 upbm affinity estimate (log intensity, higher = more binding, comparable within an allelic series); with HOXD13 [14], 10.8 upbm affinity estimate (log intensity, higher = more binding, comparable within an allelic series). Further, the binding signal in the experiment with HOXC9 [6] is 12.7 upbm affinity estimate (log intensity, higher = more binding, comparable within an allelic series); with HOXD13 [15] it was 11.8 upbm affinity estimate (log intensity, higher = more binding, comparable within an allelic series); with HOXC10 [7] it was 11.8 upbm affinity estimate (log intensity, higher = more binding, comparable within an allelic series); in the experiment with HOXD13 [16], 11.8 upbm affinity estimate (log intensity, higher = more binding, comparable within an allelic series); in the experiment with HOXB9 [8] it was 11.7 upbm affinity estimate (log intensity, higher = more binding, comparable within an allelic series); with HOXC9 [9] it was 10.9 upbm affinity estimate (log intensity, higher = more binding, comparable within an allelic series).

For CATAAAAC, the binding signal is 9.89 upbm affinity estimate (log intensity, higher = more binding, comparable within an allelic series) in the experiment with HOXB9 [1]; 12.9 upbm affinity estimate (log intensity, higher = more binding, comparable within an allelic series) in the experiment with HOXC9 [2]; 12.6 upbm affinity estimate (log intensity, higher = more binding, comparable within an allelic series) in the experiment with HOXC10 [3]; 12.4 upbm affinity estimate (log intensity, higher = more binding, comparable within an allelic series) with HOXB9 [4]; 13.1 upbm affinity estimate (log intensity, higher = more binding, comparable within an allelic series) in the experiment with HOXC9 [5]; 10.7 upbm affinity estimate (log intensity, higher = more binding, comparable within an allelic series) in the experiment with HOXD13 [14]. For the same sequence, the binding signal with HOXC9 [6] is 13 upbm affinity estimate (log intensity, higher = more binding, comparable within an allelic series); with HOXD13 [15], 12 upbm affinity estimate (log intensity, higher = more binding, comparable within an allelic series); with HOXC10 [7], 11.9 upbm affinity estimate (log intensity, higher = more binding, comparable within an allelic series); with HOXD13 [16], 11.7 upbm affinity estimate (log intensity, higher = more binding, comparable within an allelic series); in the experiment with HOXB9 [8], 12.1 upbm affinity estimate (log intensity, higher = more binding, comparable within an allelic series); in the experiment with HOXC9 [9], 11.3 upbm affinity estimate (log intensity, higher = more binding, comparable within an allelic series).

Consider AATAAAAT, for which the binding signal in the experiment with HOXB9 [1] is 10 upbm affinity estimate (log intensity, higher = more binding, comparable within an allelic series); in the experiment with HOXC9 [2], 12.7 upbm affinity estimate (log intensity, higher = more binding, comparable within an allelic series); in the experiment with HOXC10 [3], 12.5 upbm affinity estimate (log intensity, higher = more binding, comparable within an allelic series); with ALX4, 11.1 upbm affinity estimate (log intensity, higher = more binding, comparable within an allelic series); with HOXB9 [4], 12.1 upbm affinity estimate (log intensity, higher = more binding, comparable within an allelic series); in the experiment with HOXC9 [5], 12.7 upbm affinity estimate (log intensity, higher = more binding, comparable within an allelic series). The binding signal with HOXD13 [14] was 10.8 upbm affinity estimate (log intensity, higher = more binding, comparable within an allelic series); with HOXC9 [6] it was 12.7 upbm affinity estimate (log intensity, higher = more binding, comparable within an allelic series); with HOXD13 [15], 11.8 upbm affinity estimate (log intensity, higher = more binding, comparable within an allelic series); with HOXC10 [7], 12 upbm affinity estimate (log intensity, higher = more binding, comparable within an allelic series); in the experiment with HOXD13 [16] it was 11.8 upbm affinity estimate (log intensity, higher = more binding, comparable within an allelic series); with HOXB9 [8], 11.7 upbm affinity estimate (log intensity, higher = more binding, comparable within an allelic series). In addition, in the experiment with HOXC9 [9], the binding signal was 11.5 upbm affinity estimate (log intensity, higher = more binding, comparable within an allelic series).
